Experimental findings from PubChem BioAssay AID652106 (National Center for Advancing Translational Sciences (NCATS), 2013) are described below.

Out of some 370,000 compounds screened, about 500 (0.14%) were called active. Where a call stands in place of a potency, no number is given. Inconclusive results (about 2%) are left out. Calls follow the shape of the dose curve; as a rule, active = well fitted activation curve with a large enough effect; inconclusive = small, poorly fitted or top-dose-only effect; inactive = no such curve, though single readings can be large or run the other way. This excerpt belongs to a sample that is enriched for actives.
Potency is read from the fitted curve at half-maximal effect.

This experiment is described as follows: qHTS of alpha-syn Inhibitors. Also: nearly all actives have a fitted effect of over 65% in size. The note with it: Yeast expressing alpha-synuclein, BacTiter-Glo, 24 h; Potency: growth rescue; series mostly up to 46.1 µM. From the text:
The goal of this project is to identify new chemical probes capable of reversing the toxicity associated with the Parkinson disease-related protein, alpha-synuclein. Compounds will be selected on their ability to restore growth in yeast cells expressing toxic levels of alpha-synuclein. These compounds will provide a complementary approach to deciphering the tangled mechanisms of toxicity and protection that we have uncovered through genome-wide genetic screens and are beginning to uncover in a large-scale proteomics analysis with mass spectroscopy. To this end, a miniaturized assay was developed to be screened against the Molecular Libraries Small Molecule Repository (MLSMR) to discover alpha-synuclein inhibitors. Please note that in the set-up this yeast-based assay compounds that inhibit as alpha-syn, have a read-out as activators. NIH Chemical Genomics Center [NCGC] NIH Molecular Libraries Probe Centers Network [MLPCN] MLPCN Grant: NS060957 Assay Submitter (PI): Susan Lindquist, Whitehead Institute/MIT
Dispense 2.5 microL yeast galactose medium per 1536-well plate, pin compound, dispense 2.5 microL alpha-synuclein expressing yeast in galactose medium at OD600=0.02 (pregrown in raffinose medium to mid-log phase) per well, incubate for 24 hr at 30 deg C, and cell growth will be measured using 5 microL of Bactiter/Glo reagent to entire plate and read using Luminescence Protocol in ViewLux.
A general note: In qHTS, concentration-response curves come from the screen itself.
Take `CC(C)(C(=O)NO)c1ccccc1`: the Potency result is “inactive”.

Consider `O=C(Nc1cccc2c1CCCC2)c1ccc(F)cc1`, for which the Potency result was “inactive”.

With `O=C1OCCN1C(=O)[C@H]1[C@H](c2ccc(Cl)cc2)C(c2cccc(Cl)c2)=NN1c1ccc(Br)cc1`, the Potency entry was “inactive”.

In the case of `Oc1ccccc1-c1nc2ccc(Cl)cn2c1Nc1ccc2c(c1)OCCO2`, the Potency entry was “inactive”.

`CCc1sc(C(=O)N2CCN(CC(=O)Nc3cccc(F)c3)CC2)cc1C`: the Potency was 25.1 µM (active).

For the compound `CC(C)(C)OC(=O)N1CCC(c2c(C(=O)Nc3ccc4c(c3)OCO4)cnn2-c2ccccc2)CC1`, the Potency entry is “inactive”.

For the compound `Cc1cccc(Nc2nc(C)nc(N)c2S(=O)(=O)c2ccccc2)c1`, the Potency result is “inactive”.

`O=C(CN1C(=O)COc2ccc(S(=O)(=O)N3CCCCCC3)cc21)N1CCN(c2cccc(C(F)(F)F)c2)CC1`: the Potency entry was “inactive”.

For the compound `C=C1C=C(C)n2ncc(C(=O)Nc3ccccc3O)c2N1`, the Potency result was “inactive”.

`COc1c(C)c2c(c(O)c1C/C=C(\C)CCC(=O)O)C(=O)OC2`: the Potency is 7.08 µM (active).

As to `COc1ccc(Cl)cc1C(=O)NNC(=S)NC(=O)/C=C/c1ccco1`, the Potency was 3.55 µM (active).

As for `C(=Nc1ccc(/C=C/c2ccnc3ccccc23)cc1)Nc1ccc(/C=C/c2ccnc3ccccc23)cc1`, the Potency result was “inactive”.

As for `O=C(NC(=S)NC1CCS(=O)(=O)C1)c1cccc([N+](=O)[O-])c1` (stereo not drawn), the Potency result is “inactive”.

In the case of `Cc1cccc(N(C)C(=O)CS(=O)(=O)c2cccc3nsnc23)c1`, the Potency entry was “inactive”.

Regarding `CC(C)CC(CO)N1CCN(C(=O)c2ccc(Cl)cc2Cl)CCC1=O` (stereo not drawn), the Potency result is “inactive”.

For the compound `Brc1cccc[n+]1Cc1cccc(C[n+]2ccccc2Br)c1`, the Potency result is “inactive”.

With `O=[N+]([O-])c1ccc(S(=O)(=O)N2CCN(c3nc(-c4ccccc4)nc4ccccc34)CC2)cc1`, the Potency entry is “inactive”.

For the compound `O=C1OCCN1C(=O)[C@H]1[C@H](c2ccccc2)C(c2ccc(F)cc2)=NN1c1ccccc1`, the Potency result was “inactive”.

Consider `COc1cc(C(O)c2nc(-c3cnn(C)c3)cs2)ccc1F` (stereo not drawn), for which the Potency entry is “inactive”.

`CCOC(=O)/C(=C\c1ccc([N+](=O)[O-])cc1)C(=O)c1cc(C(C)=O)c(Nc2ccccc2)s1`: the Potency entry is “inactive”.

On to `Cc1ccc(NC(=O)NCC(c2cccnc2)N2CCOCC2)cc1` (stereo not drawn), for which the Potency is 5.62 µM (active).

For `O=C(Nc1ccccc1C(F)(F)F)c1nc(S(=O)(=O)Cc2ccccc2F)ncc1Cl`, the Potency entry was “inactive”.

As for `COc1ccc(CNC(=O)CSc2nc3ccccc3nc2Cc2ccccc2)cc1`, the Potency entry was “inactive”.

Consider `CCN1CCN(c2ccc(/C=C/c3ccnc4ccccc34)cc2)CC1`, for which the Potency result is “inactive”.

With `COc1ccc(C(C)(NC(C)=O)c2nc(-c3ccc(S(C)(=O)=O)cc3)cs2)cc1` (stereo not drawn), the Potency result was “inactive”.

Regarding `CCOc1ccccc1C(=O)NC1(C(F)(F)F)NC(=O)N(CCc2ccc(OC)c(OC)c2)C1=O` (stereo not drawn), the Potency result is “inactive”.

With `COc1ccc(C(O)c2nc(-c3ccc4c(c3)OCO4)cs2)cc1` (stereo not drawn), the Potency was 22.4 µM (active).

For the compound `O=C(O)c1c(Br)c(Br)c(Br)c(Br)c1C1c2ccc(O)cc2Oc2cc(O)ccc21`, the Potency entry was “inactive”.

In the case of `Cc1c(NS(=O)(=O)c2ccc(Cl)cc2)c(=O)n(-c2ccccc2)n1C`, the Potency entry is “inactive”.

Turning to `NS(=O)(=O)c1ccc(NC(=O)CSc2nnc3c(n2)[nH]c2ccccc23)cc1`, the Potency entry is “inactive”.

On to `CC(=O)NC(=S)NNC(=O)c1ccc(Br)cc1`, for which the Potency is 12.6 µM (active).

As for `CCN(CC)c1nc(C#N)nc(OC)n1`, the Potency entry is “inactive”.

Consider `COc1cccc(C(=O)c2sc3nc(-c4ccccc4)cc(C(F)(F)F)c3c2N)c1`, for which the Potency entry was “inactive”.

Consider `C(=Nc1ccc(/C=C/c2ccnc3ccccc23)cc1)c1cc2c3c(c1)CCCN3CCC2`, for which the Potency entry is “inactive”.

Consider `O=C1CSC2(C(=O)N(Cc3ccccc3)c3ccccc32)N1c1cccc(F)c1` (stereo not drawn), for which the Potency entry was “inactive”.

As for `OC(CBr)CN1CCCCC1` (stereo not drawn), the Potency result was “inactive”.

For `COc1ccc(-c2c(C)c3ccc(O)c(CN4CCCC4)c3oc2=O)cc1OC`, the Potency entry was “inactive”.

As to `O=C(CN1C(=O)COc2ccc(S(=O)(=O)N3CCOCC3)cc21)N1CCN(c2cccc(Cl)c2)CC1`, the Potency entry was “inactive”.

Turning to `Cc1ccc(C)c(NC(=S)NCC(c2cccnc2)N2CCOCC2)c1` (stereo not drawn), the Potency result was “inactive”.

On to `COc1ccc(C(C)(O)c2nc(-c3cc(F)cc(F)c3)cs2)cc1` (stereo not drawn), for which the Potency entry was “inactive”.

For the compound `COc1ccc(C(C)(O)c2nc(-c3ccc(C)c(C)c3)cs2)cc1` (stereo not drawn), the Potency was 3.16 µM (active).

For the compound `CN(C(=N)N)c1ccc(/C=C2\C=Cc3ccccc32)cc1`, the Potency result is “inactive”.

In the case of `O=[N+]([O-])c1ccc2c(c1)Nc1nc3ccccc3nc1N2`, the Potency was 3.55 µM (active).

For the compound `COc1ccc(S(=O)(=O)Nc2cccc3cccnc23)c(N)c1`, the Potency is 22.4 µM (active).

In the case of `CCOC(=O)c1ccc(NC(=O)C2CCN(S(=O)(=O)c3ccc4c(c3)CCCC(=O)N4)CC2)cc1`, the Potency entry is “inactive”.

Regarding `CC(C)CC1C(=O)N(Cc2cn(CC3CCCCC3)nn2)CCS(=O)(=O)N1Cc1ccc(-c2ccc(Cl)cc2)cc1` (stereo not drawn), the Potency was 1.58 µM (active).

`CNC(=S)NNC(=O)c1ccc(N(C)C)cc1`: the Potency entry was “inactive”.

With `CN(C)c1ccc(/C=C/c2sc3ccccc3[n+]2C)cc1`, the Potency result was “inactive”.

On to `Cc1ccc(-c2nc(=N)sn2Cc2ccccc2)cc1`, for which the Potency result was “inactive”.

For the compound `CCC(C)N(c1ccc(/C=C/c2ccnc3ccccc23)cc1)C(C)CC` (stereo not drawn), the Potency result is “inactive”.

Take `COc1ccc(-c2ccc(CN3C(CC(C)C)C(=O)N(Cc4cn(CC5CCCCC5)nn4)CCS3(=O)=O)cc2)cn1` (stereo not drawn): the Potency entry is “inactive”.

Turning to `CC1(C)CC(=O)c2cc(C(=O)NCc3ccccc3)c(=O)[nH]c2C1`, the Potency entry was “inactive”.

Regarding `COc1cc(OC)c(OC)cc1/C=C1\C=Cc2ccccc21`, the Potency result was “inactive”.

`Cc1ccc2ccc3c(c2n1)NS(=O)(=O)c1ccccc1-3`: the Potency result is “inactive”.

As to `O=C1O/C(=C\c2ccc(O)cc2)C(O)=C1c1ccc(O)cc1`, the Potency entry is “inactive”.

Take `CCCSc1nc2sc3c(c2c(=O)n1-c1cccc(Br)c1)CC(C)(C)OC3`: the Potency result was “inactive”.

On to `COc1ccc(Cn2c(=O)[nH]c3cc(C(=O)N4CCN(C(=O)c5ccco5)CC4)ccc3c2=O)cc1`, for which the Potency result is “inactive”.

For `S=c1[nH]c(=S)c2n[nH]nc2[nH]1`, the Potency result is “inactive”.

Consider `CCC(=O)Nc1cccc(-c2nc3cc(C)ccc3o2)c1`, for which the Potency result is “inactive”.

In the case of `O=S(=O)(c1cccc(C(F)(F)F)c1)N1CCN(c2nc(-c3cccs3)nc3ccccc23)CC1`, the Potency result was “inactive”.

For `CO[C@H]1O[C@@H]2O[C@@]3(C)CC[C@@H]4[C@@H](C)CC[C@@H]([C@H]1C)[C@@]24OO3`, the Potency result is “inactive”.

`CC(C)c1cccc(C(C)C)c1Nc1cn[nH]c1`: the Potency is 3.98 µM (active).

As to `CN(C)c1ccc(C=Nc2ccc(/C=C/c3ccnc4ccccc34)cc2)cc1`, the Potency result is “inactive”.

As to `O=C(Nc1ccccc1)c1ccccc1OCc1ccccc1`, the Potency result was “inactive”.

`O=[N+]([O-])c1ccc(/C=C/c2ccc3cccnc3c2)cc1`: the Potency entry was “inactive”.

Turning to `CN1CCN(/[N+]([O-])=N/Oc2ccc([N+](=O)[O-])cc2[N+](=O)[O-])CC1`, the Potency entry was “inactive”.

With `OC[C@@H]1O[C@H](n2cnc3c(SCc4ccccc4)ncnc32)[C@H](O)[C@H]1O`, the Potency result is “inactive”.

In the case of `C=COC(=O)N1CCN(/[N+]([O-])=N/Oc2ccc([N+](=O)[O-])cc2[N+](=O)[O-])CC1`, the Potency entry was “inactive”.
